Source: PubChem (several laboratories)
Ba/F3 V617F tox: reduce viability of Ba/F3 cells dependent on JAK2V617F | Ba/F3 EpoR-JAK2V617F viability, ATP luminescence | inhibition, % at 5.6 µM | actives 1.1% (n = 220,000) | AID 1446;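 active = inhibition above the campaign mean plus 3 SD over all tested compounds, cut at about 24% in these data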;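 also: cytokine-independent growth of Ba/F3 cells driven by EpoR plus mutant JAK2; 0% = DMSO-treated cells and 100% = JAK inhibitor I control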
KLF5 inh: inhibitors of KLF5 expression; DLD-1 KLF5 promoter-luciferase reporter, luminescence; inhibition, % at 5 µM; actives 0.23% (n = 290,000); AID 1700;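 active = inhibition above a per-plate limit of that plate's mean compound inhibition plus 3 SD, cut at about 60% in these data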;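 also: 0% = DMSO wells and 100% = LY294002 at 200 µM; higher means less KLF5 promoter-driven luciferase light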
APP transl inh: APP translation inhibition. SH-SY5Y APP 5'UTR-luciferase reporter, luminescence. inhibition, % at 2 µM. actives 0.82% (n = 190,000);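 active = inhibition above a set limit, derived from the sample mean plus 3 SD, cut at about 45% in these data; inconclusive = one replicate passes the limit while the other fails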
IEC-6 cytotox: IEC-6 cytotoxicity, counter-screen for KLF5 inhibitors; AID 1825; actives 0.78% (n = 290,000); inhibition, % at 5 µM; luminescence viability; in the data active = inhibition above about 22%;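 also: 0% = plate median of test compound wells and 100% = cytotoxic reference compound wells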
BaF3 tox: counter-screen for JAK2V617F inhibitors: parental Ba/F3 viability inhibitors | actives 1.1% (n = 220,000) | CellTiter-Glo ATP luminescence | inhibition, % at 5.6 µM;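 active = inhibition above a per-campaign cutoff, the mean inhibition of all tested compounds plus 3 SD, cut at about 27% in these data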;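 also: 0% = DMSO wells and 100% = JAK Inhibitor I control wells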
aSyn 5UTR inh: MLPCN primary screen, SNCA 5' untranslated region. actives 0.82% (n = 300,000). inhibition, % (tested at 7.5 µM). AID 1813. alpha-synuclein 5'UTR reporter, inhibitor activity; in the data active = inhibition above about 60%; inconclusive = no clear call, values can overlap the other calls;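 also: H4 neuroglioblastoma cells stably carrying SNCA 5'UTR luciferase fusion; 0% = DMSO wells and 100% = positive control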
* = called active by the depositor. The list is not random: actives were taken first. Their share in the collection is about 2.2%.

How did CCN(CC)P(=O)(NC(=O)c1cccn1C)N(CC)CC do in these assays?
Ba/F3 V617F tox: -4; KLF5 inh: -5; APP transl inh: -18; IEC-6 cytotox: -7; BaF3 tox: 3; aSyn 5UTR inh: 4

What do the screens show for `CC(C(=O)c1c[nH]c2ccccc12)N1CCc2ccccc2C1` (configuration not stated)?
Ba/F3 V617F tox: 26*; KLF5 inh: -4; APP transl inh: -4; IEC-6 cytotox: 2; BaF3 tox: 43*; aSyn 5UTR inh: -6

How did CCOc1cccc(CNCCc2c(C)[nH]c3ccc(OC(F)(F)F)cc23)c1O do in these assays?
KLF5 inh: -4; IEC-6 cytotox: 12; aSyn 5UTR inh: 113*

What do the screens show for `CCC1(OC(=O)CN)C(=O)OCc2c1cc1n(c2=O)Cc2cc3ccccc3nc2-1` (configuration not stated)?
Ba/F3 V617F tox: 99*; KLF5 inh: 104*; IEC-6 cytotox: 96*; BaF3 tox: 96*; aSyn 5UTR inh: 103*

Results for COc1cc(C(=O)N/N=C/C23CC[C@@H](O)CC2(O)CC[C@@H]2[C@@H]3CCC3(C)C(C4=CC(=O)OC4)CCC23O)ccc1O (some centres not stated) ?
Ba/F3 V617F tox: -7; KLF5 inh: 4; IEC-6 cytotox: 4; BaF3 tox: -3; aSyn 5UTR inh: 35

Results for CC(=O)OC1CC[C@]2(C#N)[C@H]3CC[C@]4(C)[C@H](C5C=CC(=O)O5)CCC4(O)C3CCC2(O)C1 (some centres not stated) ?
KLF5 inh: -30; IEC-6 cytotox: -6; aSyn 5UTR inh: 85*

What do the screens show for `CN1C(=O)N(C)C(=O)C2(Cc3cc([N+](=O)[O-])ccc3N(C)C2)C1=O`?
Ba/F3 V617F tox: 2; KLF5 inh: -12; APP transl inh: 15; IEC-6 cytotox: 2; BaF3 tox: 3; aSyn 5UTR inh: 33

How did CCOP(=O)(OCC)c1ccc(O)cc1 do in these assays?
Ba/F3 V617F tox: -1; KLF5 inh: -19; APP transl inh: -12; IEC-6 cytotox: -2; BaF3 tox: 8; aSyn 5UTR inh: 1

What do the screens show for `CN(C)c1ccc(/C=C/C=C/c2sc3ccccc3[n+]2C)cc1`?
Ba/F3 V617F tox: 99*; KLF5 inh: 5; IEC-6 cytotox: 18; BaF3 tox: 79*; aSyn 5UTR inh: inconclusive

Results for O=C(CN1CCN(c2ccccc2F)CC1)Nc1cccnc1Cl ?
Ba/F3 V617F tox: 1; KLF5 inh: 0; APP transl inh: -20; IEC-6 cytotox: -4; BaF3 tox: 3; aSyn 5UTR inh: 5

What do the screens show for `CC(=O)c1cn(Cc2ccccc2C#N)c2ccccc12`?
Ba/F3 V617F tox: 46*; KLF5 inh: -11; APP transl inh: -4; IEC-6 cytotox: 16; BaF3 tox: 67*; aSyn 5UTR inh: -9

What do the screens show for `COc1cc(/C=C(/C)[N+](=O)[O-])ccc1OCc1ccccc1Cl`?
Ba/F3 V617F tox: 2; KLF5 inh: -33; APP transl inh: 42; IEC-6 cytotox: -3; BaF3 tox: 2; aSyn 5UTR inh: -134

What do the screens show for `COc1ccc(-[n+]2c(-c3ccccc3)cc(-c3ccccc3)cc2-c2ccccc2)cc1`?
aSyn 5UTR inh: 81*

Results for CCCCCCCSc1cc(OC)c(CCNC)cc1OC ?
Ba/F3 V617F tox: 2; KLF5 inh: -37; APP transl inh: -2; IEC-6 cytotox: -1; BaF3 tox: 8; aSyn 5UTR inh: 121*

What do the screens show for `COC1CC(OC2CCC3(C)C(CCC4C3CCC3(C)C(C5=CC(=O)OC5)C(OC(C)=O)CC43O)C2)OC(C)C1OC1OC(COC2OC(CO)C(O)C(O)C2O)C(O)C(O)C1O` (configuration not stated)?
aSyn 5UTR inh: 115*

How did N=c1c2c(n(Cc3ccc(Cl)cc3Cl)c3c1CCC3)CCCC2 do in these assays?
Ba/F3 V617F tox: 92*; KLF5 inh: 13; APP transl inh: 2; IEC-6 cytotox: 14; BaF3 tox: 70*; aSyn 5UTR inh: 8

What do the screens show for `CCCCCSc1cc(OC)c(CCNC)cc1OC`?
Ba/F3 V617F tox: 3; KLF5 inh: -12; APP transl inh: 2; IEC-6 cytotox: 5; BaF3 tox: 7; aSyn 5UTR inh: -34

How did CN1CCN(c2nc([N+](=O)[O-])nn2C)CC1 do in these assays?
Ba/F3 V617F tox: 0; KLF5 inh: -19; APP transl inh: -15; IEC-6 cytotox: 4; BaF3 tox: 4; aSyn 5UTR inh: 2
